# Screen size: about 39,000 compounds; about 1,500 (3.8%) were called active. This is one part of a sample in which actives are shown more often than they occur.
# Test system: HSkMC (human skeletal muscle cells)
# Assay: cytotoxicity call (relative viability < 0.9)
# Conditions: 10 µM
row,SMILES,cytotoxicity call
1,Cc1ccc(S(=O)(=O)Nc2ccc3c(c2)CC(=O)N([C@@H](C)CO)C[C@@H](C)[C@@H](CN(C)Cc2ccc(-c4ccccc4)cc2)O3)cc1,active
2,Cc1noc(C)c1NC(=O)Nc1cccc2c1O[C@@H](CN(C)C(=O)Nc1cccc3ccccc13)[C@@H](C)CN([C@H](C)CO)C2=O,inactive
3,C[C@H]1CN([C@@H](C)CO)C(=O)c2cc(NC(=O)Nc3ccc4c(c3)OCO4)ccc2O[C@H]1CN(C)S(=O)(=O)c1cn(C)cn1,inactive
4,Cc1noc(C)c1NC(=O)Nc1ccc2c(c1)C(=O)N([C@@H](C)CO)C[C@H](C)[C@@H](CN(C)C(=O)Nc1ccc3c(c1)OCO3)OCCCC[C@H](C)O2,inactive
5,Cc1ccc(S(=O)(=O)N(C)C[C@@H]2Oc3ccc(NC(=O)Nc4ccc(C(F)(F)F)cc4)cc3C(=O)N([C@H](C)CO)C[C@H]2C)cc1,inactive
6,Cc1noc(C)c1NC(=O)N(C)C[C@@H]1Oc2ccc(NC(=O)c3ccncc3)cc2CC(=O)N([C@H](C)CO)C[C@H]1C,inactive
7,Cc1ccc(S(=O)(=O)N(C)C[C@H]2Oc3c(NS(=O)(=O)c4ccccc4)cccc3C(=O)N([C@H](C)CO)C[C@@H]2C)cc1,inactive
8,CC(C)[Si](C#C[Si](C(C)C)(C(C)C)C(C)C)(O[C@H](C)c1cn([C@H](C)c2ccccc2)nn1)C(C)C,inactive
9,C[C@@H]1CN([C@@H](C)CO)C(=O)Cc2cc(NS(C)(=O)=O)ccc2O[C@H]1CN(C)Cc1ccc(C(F)(F)F)cc1,inactive
10,C=CCNC(=O)[C@H]1[C@@H]2C(=O)O[C@@H](c3ccccc3)[C@@H](c3ccccc3)N2[C@@H](c2ccccc2OCCO)[C@]12C(=O)N(C(=O)OCCOC)c1ccc(C#CC3(O)CCCCCC3)cc12,inactive
11,CC1CCC2(OC1)OC1CC3C4CCC5CC(O)CCC5(C)C4CCC3(C)C1C2C (centres undefined),inactive
12,C[C@@H]1CN([C@@H](C)CO)C(=O)Cc2cc(NC(=O)NC3CCCCC3)ccc2O[C@H]1CN(C)Cc1ccc(Cl)c(Cl)c1,inactive
13,C[C@H](CO)N1C[C@H](C)[C@@H](CN(C)Cc2ccc(C(F)(F)F)cc2)Oc2c(NC(=O)Nc3ccccc3)cccc2C1=O,inactive
14,C[C@H](CO)N1C[C@H](C)[C@@H](CN(C)Cc2ccc3c(c2)OCO3)OCCCC[C@H](C)Oc2ccc(NC(=O)Nc3cccc4ccccc34)cc2C1=O,active
15,C[C@@H]1CN([C@@H](C)CO)C(=O)Cc2cc(NS(=O)(=O)c3ccc(Cl)cc3)ccc2O[C@@H]1CN(C)Cc1ccc(C(F)(F)F)cc1,active
16,CCCCCCCC/C=C\CCCCCCCC(N)=O,inactive
17,C[C@@H]1CCCCO[C@@H](CN(C)S(=O)(=O)c2cn(C)cn2)[C@@H](C)CN([C@@H](C)CO)C(=O)c2cc(NC(=O)Nc3ccc(C(F)(F)F)cc3)ccc2O1,inactive
18,Cc1noc(C)c1S(=O)(=O)Nc1ccc2c(c1)CC(=O)N([C@@H](C)CO)C[C@H](C)[C@@H](CN(C)Cc1ccc(-c3ccccc3)cc1)O2,inactive
19,CC(CCC(=O)NCC(=O)O)C1CCC2C3C(O)CC4CC(O)CCC4(C)C3CC(O)C12C (centres undefined),inactive

# From the antibiotic and cytotoxicity screens of Wong et al. (2023)
